# Results as given in PubChem BioAssay AID1159580 (chemical genetic matrix, 2015).
# Several values for one entry are separate records, joined by “and”; a condition that tells them apart may be missing. Equal values may be shown once. Among all 5,500 compounds or so, about 2,000 (36%) were called active. Not shown: some 18% with an inconclusive outcome. Some of the results follow. Values without a mark were called inactive. No stated cut-off is given here; in the data, active means normalized growth mostly below about 0.91 (no sharp cut-off); inconclusive means no clear call, values can overlap the other calls; inactive means mostly above about 0.92.
# Assay: chemical genetic growth profiling, strain panel (AID 1159580);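 further: tested at 20 µM; growth read once vehicle control cultures reached saturation at 30 °C; 1 = growth at the plate median or of vehicle wells; lower values mean less growth of the strain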
# Details: S. cerevisiae deletion strains, growth OD
smiles,measurement,setting,value
CCOc1nc2cccc(C(=O)OC(C)OC(=O)OC3CCCCC3)c2n1Cc1ccc(-c2ccccc2-c2nn[nH]n2)cc1 (configuration not stated),normalized growth,"locus YAL013W, strain DEP1, hits give low values",1
same,normalized growth,"locus YAL021C, strain ccr4, hits give low values",1
same,normalized growth,"locus YAL026C, strain drs2, hits give low values",1.03
same,normalized growth,"locus YAL030W, strain snc1, hits give low values",1.02
same,normalized growth,"locus YBL061C, strain skt5, hits give low values",1.01
same,normalized growth,"locus YBR009C, strain hhf1, hits give low values",0.998
same,normalized growth,"locus YBR021W, strain FUR4, hits give low values",1.03
same,normalized growth,"locus YBR023C, strain chs3, hits give low values",1.03
same,normalized growth,"locus YBR171W, strain sec66, hits give low values",1.05
same,normalized growth,"locus YBR229C, strain ROT2, hits give low values",0.996
same,normalized growth,"locus YBR231C, strain swc5, hits give low values",1.01
same,normalized growth,"locus YBR279W, strain paf1, hits give low values",1.02
same,normalized growth,"locus YCL011C, strain gbp2, hits give low values",1.02
same,normalized growth,"locus YCL016C, strain dcc1, hits give low values",1.01
same,normalized growth,"locus YCL029C, strain bik1, hits give low values",1.01
same,normalized growth,"locus YCL061C, strain MRC1, hits give low values",1.02
same,normalized growth,"locus YCL069W, strain vba3, hits give low values",1.05
same,normalized growth,"locus YCR088W, strain abp1, hits give low values",1.03
same,normalized growth,"locus YDL005C, strain med2, hits give low values",1.03
same,normalized growth,"locus YDL035C, strain GPR1, hits give low values",0.977
same,normalized growth,"locus YDL040C, strain nat1, hits give low values",1.02
same,normalized growth,"locus YDL074C, strain BRE1, hits give low values",0.96
same,normalized growth,"locus YDL101C, strain DUN1, hits give low values",0.998
same,normalized growth,"locus YDL134C, strain PPH21, hits give low values",1.01
same,normalized growth,"locus YDL185W, strain tfp1, hits give low values",0.999
same,normalized growth,"locus YDL192W, strain arf1, hits give low values",1
same,normalized growth,"locus YDR001C, strain nth1, hits give low values",1.03
same,normalized growth,"locus YDR069C, strain doa4, hits give low values",1.04
same,normalized growth,"locus YDR101C, strain arx1, hits give low values",1
same,normalized growth,"locus YDR137W, strain rgp1, hits give low values",0.824 (active)
same,normalized growth,"locus YDR150W, strain NUM1, hits give low values",1.01
same,normalized growth,"locus YDR159W, strain sac3, hits give low values",1
same,normalized growth,"locus YDR162C, strain NBP2, hits give low values",0.983
same,normalized growth,"locus YDR195W, strain ref2",0.994
same,normalized growth,"locus YDR297W, strain sur2, hits give low values",0.994
same,normalized growth,"locus YDR318W, strain mcm21, hits give low values",0.995
same,normalized growth,"locus YDR334W, strain swr1, hits give low values",1.03
same,normalized growth,"locus YDR335W, strain msn5, hits give low values",1.03
same,normalized growth,"locus YDR388W, hits give low values",1
same,normalized growth,"locus YDR392W, strain spt3, hits give low values",0.996
same,normalized growth,"locus YDR502C, strain sam2, hits give low values",0.997
same,normalized growth,"locus YEL003W, strain gim4, hits give low values",1.03
same,normalized growth,"locus YEL037C, strain rad23, hits give low values",1.02
same,normalized growth,"locus YEL061C, strain CIN8 (second series), hits give low values",1.02
same,normalized growth,"locus YEL061C, strain CIN8, hits give low values",1
same,normalized growth,"locus YER015W, strain faa2, hits give low values",1.02
same,normalized growth,"locus YER016W, strain bim1, hits give low values",1.02
same,normalized growth,"locus YER110C, hits give low values",0.997
same,normalized growth,"locus YER111C, strain swi4, hits give low values",1.04
same,normalized growth,"locus YER155C, strain BEM2 (second series), hits give low values",1.07
same,normalized growth,"locus YER155C, strain BEM2, hits give low values",1.01
same,normalized growth,"locus YER167W, strain BCK2, hits give low values",0.986
same,normalized growth,"locus YFR010W, strain ubp6, hits give low values",1.04
same,normalized growth,"locus YGL078C, strain dbp3, hits give low values",1.01
same,normalized growth,"locus YGL086W, strain mad1, hits give low values",0.997
same,normalized growth,"locus YGL167C, strain pmr1, hits give low values",1.03
same,normalized growth,"locus YGL173C, strain kem1, hits give low values",1.03
same,normalized growth,"locus YGL227W, strain vid30, hits give low values",1.02
same,normalized growth,"locus YGL240W, strain doc1, hits give low values",1.02
same,normalized growth,"locus YGL248W, strain PDE1, hits give low values",1.01
same,normalized growth,"locus YGL253W, strain hxk2, hits give low values",1.04
same,normalized growth,"locus YGR078C, strain PAC10, hits give low values",0.988
same,normalized growth,"locus YGR135W, strain pre9, hits give low values",1
same,normalized growth,"locus YGR229C, strain SMI1, hits give low values",0.851
same,normalized growth,"locus YGR252W, strain gcn5, hits give low values",0.972
same,normalized growth,"locus YHR013C, strain ard1, hits give low values",1.03
same,normalized growth,"locus YHR027C, strain rpn1, hits give low values",1.01
same,normalized growth,"locus YHR030C, strain SLT2, hits give low values",0.996 and 0.96
same,normalized growth,"locus YHR079C, strain IRE1 (second series), hits give low values",0.996
same,normalized growth,"locus YHR079C, strain IRE1, hits give low values",0.957
same,normalized growth,"locus YHR094C, strain hxt1, hits give low values",0.995
same,normalized growth,"locus YHR129C, strain ARP1, hits give low values",1.01
same,normalized growth,"locus YHR142W, strain chs7, hits give low values",1.04
same,normalized growth,"locus YHR200W, strain rpn10, hits give low values",0.998
same,normalized growth,"locus YIL066C, strain RNR3, hits give low values",1.01
same,normalized growth,"locus YIL073C, strain SPO22, hits give low values",1.07
same,normalized growth,"locus YIL125W, strain kgd1, hits give low values",0.989
same,normalized growth,"locus YIR030C, strain dcg1, hits give low values",0.996
same,normalized growth,"locus YJL092W, strain hpr5, hits give low values",1.03
same,normalized growth,"locus YJL095W, strain BCK1 (second series), hits give low values",1.01
same,normalized growth,"locus YJL095W, strain BCK1, hits give low values",0.8 and 1.01
same,normalized growth,"locus YJL115W, strain asf1, hits give low values",1.04
same,normalized growth,"locus YJL129C, strain trk1, hits give low values",1.04
same,normalized growth,"locus YJL134W, strain LCB3, hits give low values",1.01
same,normalized growth,"locus YJL154C, strain vps35, hits give low values",1.03
same,normalized growth,"locus YJL164C, strain tpk1, hits give low values",1.01
same,normalized growth,"locus YJL166W, strain qcr8, hits give low values",1.01
same,normalized growth,"locus YJL168C, strain set2, hits give low values",0.994
same,normalized growth,"locus YJL187C, strain SWE1 (second series), hits give low values",0.997
same,normalized growth,"locus YJL187C, strain SWE1, hits give low values",1.01
same,normalized growth,"locus YJR043C, strain POL32, hits give low values",0.996
same,normalized growth,"locus YJR066W, strain TOR1, hits give low values",0.93
